Outcome and AC50 data for nine compounds are collected here from PubChem BioAssay (EPA / NIEHS).

Molecules are shown by their SMILES. Results filed as inconclusive are left out. Activity calls are given as the source filed them. How the source made its calls: active means hit-call score of the fitted dose curve at least 0.9, where 1 is the maximum; inconclusive means response in the unintended direction; inactive means score below 0.9.

As usually defined, the AC50 is the midpoint of the concentration-response curve, whichever way the signal moves.

The target in assay [1] is Estrogen receptor (Homo sapiens) (UniProt P03372). Put plainly: OT_ER_ERaERa_1440: Odyssey Thera (OT) 24-hour HEK293T Protein-Complementation Assay for Estrogen Receptor-alpha/-alpha Homodimer (AID 2283349).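 Further: hits raise fluorescence above DMSO for agonists and antagonists alike.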 In outline:
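Readout is the rise in mean fluorescence from reporter fragment complementation when ERα LBD (aa 310-547) units dimerize in HEK293T cells. Measured 24 h after dosing and analysed as increase over DMSO control.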

Assay [2] addresses bovine Estrogen Receptor (ER), ESR1 (gene 407238) (UniProt P49884). Put plainly: NVS_NR_bER: NovaScreen (NVS) Nuclear Receptor Binding Assay for bovine Estrogen Receptor (ER) (AID 2283345).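 Further: actives lower the bound radioligand count which means they displace the ER ligand.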 In outline: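 Cell-free radioligand binding with bovine uterine membrane extracts, read 18 hours after dosing by scintillation counting. Loss of signal versus DMSO baseline indicates displacement. Primary screen run in duplicate at 25 uM, actives followed in concentration series.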

The target in assay [3] is chimpanzee Androgen Receptor (AR), AR (gene 747460) (UniProt O97775). Kind of assay: NVS_NR_cAR: NovaScreen (NVS) Nuclear Receptor Binding Assay for chimpanzee Androgen Receptor (AR) (AID 2283346).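 Further: radioligand displacement from AR measured by scintillation counting in a cell-free assay.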 In outline:
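Cell-free radioligand displacement using receptor protein extracted from Sf9/Sf21 cells; bound radioligand measured by scintillation counting 72 hours after chemical dosing. Loss of signal versus DMSO baseline indicates binding; primary screen single-concentration in duplicate at 25 uM, actives followed in concentration series.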

Assay [4] has as its target Estrogen receptor (Homo sapiens) (UniProt P03372). Put plainly: NVS_NR_hER: NovaScreen (NVS) Nuclear Receptor Binding Assay for human Estrogen Receptor (ER) (AID 2283348). In outline: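 Cell-free radioligand binding with protein extracted from MCF7 cells; scintillation counting 18 hours after dosing. Loss of signal versus DMSO baseline read as displacement; primary single-concentration screen at 25 uM in duplicate, actives retested in concentration series.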

Assay [5] shares this target. Kind of assay: OT_ER_ERaERa_0480: Odyssey Thera (OT) 8-hour HEK293T Protein-Complementation Assay for Estrogen Receptor-alpha/-alpha Homodimer (AID 2283351).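 Further: rise in fluorescence from reassembled reporter fragments on ERα LBD homodimer in nucleus or whole cell.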 In outline:
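HEK293T, stable ERα LBD (aa 310-547) PCA homodimer; 8 h compound exposure; fluorescence intensity, laser scanning cytometer; positive fitting direction, DMSO baseline.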

In assay [6] the target is human Constitutive Androstane Receptor (CAR), NR1I3 (gene 9970) (UniProt Q14994). Put plainly: NVS_NR_hCAR_Antagonist: NovaScreen (NVS) Nuclear Receptor Binding Assay for human Constitutive Androstane Receptor Antagonism (CAR) (AID 2283344). In outline:
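Cell-free TR-FRET binding read 1 h after dosing, antagonist mode; loss of signal versus DMSO baseline. Primary screen in duplicate at a single 25 uM; actives retested in concentration series.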

Assay [7] concerns the target Estrogen receptor (Homo sapiens) + Estrogen receptor beta (Homo sapiens) (UniProt P03372+Q92731). Put plainly: OT_ER_ERaERb_0480: Odyssey Thera (OT) 8-hour HEK293T Protein-Complementation Assay for Estrogen Receptor-alpha/-beta Heterodimer (AID 2283352). In outline: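 Increase in mean fluorescence intensity, measured by laser scanning plate cytometry, reported ER-alpha/ER-beta LBD complementation in HEK293T cells after 8 h chemical exposure. DMSO served as baseline; basal signal is low, punctate and cytoplasmic.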

The test system of assay [8] is guinea pig Histamine Receptor (H2), gene 100729734. Put plainly: NVS_GPCR_gH2: NovaScreen (NVS) G Protein-Coupled Receptor Assay for guinea pig Histamine Receptor (H2) (AID 2283342). In outline:
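Radioligand displacement on guinea pig striatal membranes, 1 h after dosing, filter-based scintillation counting; loss of signal versus DMSO. Single-point screen at 25 uM in duplicate, then concentration-response up to 50 uM.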

Another assay relates to NCBI gene 100848466. Kind of assay: NVS_NR_bPR: NovaScreen (NVS) Nuclear Receptor Binding Assay for bovine Progextron Receptor (PR) (AID 2283343).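 Further: actives lower bound radioligand signal below DMSO meaning displacement of the label.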 In outline:
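Bovine uterine membrane preparation, cell-free; radioligand competitive displacement measured by scintillation counting 18 hours after dosing. Loss of signal versus DMSO baseline indicates binding; primary HTS single concentration 25 uM in duplicate, actives followed in concentration series.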

Sequence of Estrogen receptor (Homo sapiens) + Estrogen receptor beta (Homo sapiens) (P03372 whole entry, looked up, the tested form may be a part): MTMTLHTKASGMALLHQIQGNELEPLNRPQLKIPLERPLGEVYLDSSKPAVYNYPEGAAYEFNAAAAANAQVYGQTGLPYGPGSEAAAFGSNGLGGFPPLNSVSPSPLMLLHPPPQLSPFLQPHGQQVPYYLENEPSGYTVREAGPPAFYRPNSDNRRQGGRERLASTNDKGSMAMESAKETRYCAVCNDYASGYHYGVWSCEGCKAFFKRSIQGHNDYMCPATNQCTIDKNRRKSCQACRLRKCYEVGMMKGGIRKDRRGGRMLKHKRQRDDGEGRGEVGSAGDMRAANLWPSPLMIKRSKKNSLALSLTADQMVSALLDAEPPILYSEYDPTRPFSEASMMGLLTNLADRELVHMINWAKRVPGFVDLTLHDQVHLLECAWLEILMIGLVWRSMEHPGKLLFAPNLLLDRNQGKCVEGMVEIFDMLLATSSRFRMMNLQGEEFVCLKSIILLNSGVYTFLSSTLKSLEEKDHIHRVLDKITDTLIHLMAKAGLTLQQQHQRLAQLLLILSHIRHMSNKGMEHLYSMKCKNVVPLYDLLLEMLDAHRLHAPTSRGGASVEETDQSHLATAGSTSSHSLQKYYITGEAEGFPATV
Sequence of Estrogen receptor (Homo sapiens) + Estrogen receptor beta (Homo sapiens) (Q92731 whole entry, looked up, the tested form may be a part): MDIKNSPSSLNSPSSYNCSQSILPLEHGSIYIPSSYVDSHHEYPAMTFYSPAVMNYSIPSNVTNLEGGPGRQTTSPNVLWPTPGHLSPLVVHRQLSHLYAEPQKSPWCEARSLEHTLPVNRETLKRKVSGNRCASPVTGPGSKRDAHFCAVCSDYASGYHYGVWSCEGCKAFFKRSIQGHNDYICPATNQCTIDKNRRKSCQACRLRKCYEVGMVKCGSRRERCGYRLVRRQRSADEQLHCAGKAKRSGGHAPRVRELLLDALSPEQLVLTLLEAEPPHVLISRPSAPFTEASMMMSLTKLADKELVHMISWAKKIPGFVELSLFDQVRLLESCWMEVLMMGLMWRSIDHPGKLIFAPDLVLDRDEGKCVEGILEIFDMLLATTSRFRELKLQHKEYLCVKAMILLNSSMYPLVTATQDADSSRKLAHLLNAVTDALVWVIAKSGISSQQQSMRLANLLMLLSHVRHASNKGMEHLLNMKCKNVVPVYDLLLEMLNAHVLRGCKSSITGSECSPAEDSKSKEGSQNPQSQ
Sequence of Estrogen receptor (Homo sapiens) (P03372 whole entry, looked up, the tested form may be a part): as the sequence (P03372 whole entry, looked up, the tested form may be a part) above
Sequence of bovine Estrogen Receptor (ER), ESR1 (gene 407238) (P49884 whole entry, looked up): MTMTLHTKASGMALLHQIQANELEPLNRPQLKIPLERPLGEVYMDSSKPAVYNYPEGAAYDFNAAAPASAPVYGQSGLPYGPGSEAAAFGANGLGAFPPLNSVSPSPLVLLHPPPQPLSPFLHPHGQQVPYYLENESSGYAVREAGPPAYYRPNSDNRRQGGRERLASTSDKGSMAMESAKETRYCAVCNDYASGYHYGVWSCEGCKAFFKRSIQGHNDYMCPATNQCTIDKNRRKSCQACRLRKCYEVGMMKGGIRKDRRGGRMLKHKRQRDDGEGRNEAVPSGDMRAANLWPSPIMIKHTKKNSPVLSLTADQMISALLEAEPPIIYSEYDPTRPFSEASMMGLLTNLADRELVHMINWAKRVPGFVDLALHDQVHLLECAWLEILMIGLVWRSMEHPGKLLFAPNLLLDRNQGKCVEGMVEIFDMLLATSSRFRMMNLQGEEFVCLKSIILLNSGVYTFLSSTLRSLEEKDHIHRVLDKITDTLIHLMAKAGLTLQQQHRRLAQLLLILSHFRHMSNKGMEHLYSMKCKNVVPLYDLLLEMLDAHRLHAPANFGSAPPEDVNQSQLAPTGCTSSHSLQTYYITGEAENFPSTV
Sequence of human Constitutive Androstane Receptor (CAR), NR1I3 (gene 9970) (Q14994 whole entry, looked up): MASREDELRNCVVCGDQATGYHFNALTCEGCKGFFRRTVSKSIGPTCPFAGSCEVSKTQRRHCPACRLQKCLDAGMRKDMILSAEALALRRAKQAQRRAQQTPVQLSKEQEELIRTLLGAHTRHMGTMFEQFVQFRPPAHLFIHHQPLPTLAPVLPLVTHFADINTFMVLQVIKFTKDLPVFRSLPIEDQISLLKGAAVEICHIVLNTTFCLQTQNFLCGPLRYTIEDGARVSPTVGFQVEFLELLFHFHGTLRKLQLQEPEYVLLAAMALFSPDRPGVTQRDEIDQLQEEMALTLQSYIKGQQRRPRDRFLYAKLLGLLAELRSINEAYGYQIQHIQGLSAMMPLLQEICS
Sequence of chimpanzee Androgen Receptor (AR), AR (gene 747460) (O97775 whole entry, looked up): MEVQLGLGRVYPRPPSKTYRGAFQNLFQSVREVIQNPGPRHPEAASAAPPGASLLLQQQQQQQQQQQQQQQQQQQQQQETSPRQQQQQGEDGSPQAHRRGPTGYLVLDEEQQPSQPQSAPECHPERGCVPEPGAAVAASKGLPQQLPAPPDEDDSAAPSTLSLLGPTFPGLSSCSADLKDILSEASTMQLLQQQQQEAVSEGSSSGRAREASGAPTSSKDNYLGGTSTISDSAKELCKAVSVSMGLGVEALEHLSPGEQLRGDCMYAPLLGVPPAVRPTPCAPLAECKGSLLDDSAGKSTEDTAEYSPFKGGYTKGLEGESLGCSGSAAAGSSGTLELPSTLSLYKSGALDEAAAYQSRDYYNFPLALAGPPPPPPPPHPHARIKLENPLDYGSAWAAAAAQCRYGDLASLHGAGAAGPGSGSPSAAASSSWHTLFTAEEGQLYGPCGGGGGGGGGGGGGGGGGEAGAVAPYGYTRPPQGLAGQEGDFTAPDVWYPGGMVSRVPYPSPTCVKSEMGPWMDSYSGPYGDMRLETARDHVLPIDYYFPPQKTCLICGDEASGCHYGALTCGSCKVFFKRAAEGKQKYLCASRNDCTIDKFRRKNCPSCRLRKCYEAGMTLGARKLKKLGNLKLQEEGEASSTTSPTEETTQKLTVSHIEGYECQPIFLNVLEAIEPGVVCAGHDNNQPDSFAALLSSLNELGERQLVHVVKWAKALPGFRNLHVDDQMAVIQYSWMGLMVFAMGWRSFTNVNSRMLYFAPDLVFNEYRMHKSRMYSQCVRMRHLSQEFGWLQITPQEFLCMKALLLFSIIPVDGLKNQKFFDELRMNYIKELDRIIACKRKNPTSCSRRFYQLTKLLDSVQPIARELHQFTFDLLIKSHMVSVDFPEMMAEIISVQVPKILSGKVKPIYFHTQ

Regarding `CCCCCCCCN(C)C`, the result in assay [1] was inactive.

Consider `C[C@]12C=CC(=O)C=C1CC[C@H]1[C@@H]3C[C@@H](O)[C@](O)(C(=O)CO)[C@@]3(C)C[C@H](O)[C@@]12F`, for which the call in assay [2], in [1] and in assay [5] was inactive. The values for the concentration at half-maximal activity (AC50) in assay [3] and in assay [4] were 32.6 µM (active) and 38.3 µM (active), respectively.

Consider `O=C(O)c1ccc2c(c1)nc(C(=O)NC1CCN(C3CC3)CC1)n2Cc1cc(-c2ccc(Cl)s2)on1`, for which the result in assay [6], in assay [1] and in assay [7] was inactive.

As for `Nc1ccn([C@@H]2O[C@H](CO)[C@@H](O)[C@@H]2O)c(=O)n1`, the AC50 in assay [4] was 22.5 µM (active). For the same compound, the result in assay [1] and in assay [5] was inactive.

Consider `OC[C@H]1O[C@@H]2O[C@H]3[C@H](O)[C@@H](O)[C@@H](O[C@H]4[C@H](O)[C@@H](O)[C@@H](O[C@H]5[C@H](O)[C@@H](O)[C@@H](O[C@H]6[C@H](O)[C@@H](O)[C@@H](O[C@H]7[C@H](O)[C@@H](O)[C@@H](O[C@H]1[C@H](O)[C@H]2O)O[C@@H]7CO)O[C@@H]6CO)O[C@@H]5CO)O[C@@H]4CO)O[C@@H]3CO`, for which the AC50 in assay [2] is 1.18 µM (active); in assay [4], 0.472 µM (active). Besides, the outcome in assay [1], in assay [5] and in assay [7] was inactive.

Consider `CCCCCCCCCCCCCCCCOS(=O)(=O)O`, for which the result in assay [6], in [1], in assay [5] and in assay [7] was inactive.

Regarding `NC(=O)N1c2ccccc2C=Cc2ccccc21`, the compound was called inactive in assay [2], in assay [1] and in [7].

Turning to `CCn1nc(C)c2c1C(=O)NCC(c1ccc(O)cc1)=N2`, the result in [8], in assay [1], in assay [5] and in assay [7] was inactive.

In the case of `Cc1nccn1-c1ccc(Sc2cccc(C3(C(N)=O)CCOCC3)c2)cc1`, the compound was classed as inactive in assay [8], in assay [1], in assay [5] and in assay [7]. Besides, in the assay with NCBI gene 100848466, the AC50 is 7.1 µM (active).
